The values below come from PubChem BioAssay AID1012 (Sanford-Burnham Center for Chemical Genomics, 2008).

Hit rate of the full screen: of about 200,000 compounds, about 520 (0.26%) were called active. The sample holds actives, similar compounds and a random draw of the others, so the mix is not that of the screen. Values without a mark were called inactive.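 The calls were made as follows: active = tissue-nonspecific alkaline phosphatase inhibition above about 50% at 20 µM in the single-dose screen (limit read from the data); inactive = the rest.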

Chain of Alkaline phosphatase, tissue-nonspecific isozyme (Homo sapiens) (P05186 whole entry, looked up): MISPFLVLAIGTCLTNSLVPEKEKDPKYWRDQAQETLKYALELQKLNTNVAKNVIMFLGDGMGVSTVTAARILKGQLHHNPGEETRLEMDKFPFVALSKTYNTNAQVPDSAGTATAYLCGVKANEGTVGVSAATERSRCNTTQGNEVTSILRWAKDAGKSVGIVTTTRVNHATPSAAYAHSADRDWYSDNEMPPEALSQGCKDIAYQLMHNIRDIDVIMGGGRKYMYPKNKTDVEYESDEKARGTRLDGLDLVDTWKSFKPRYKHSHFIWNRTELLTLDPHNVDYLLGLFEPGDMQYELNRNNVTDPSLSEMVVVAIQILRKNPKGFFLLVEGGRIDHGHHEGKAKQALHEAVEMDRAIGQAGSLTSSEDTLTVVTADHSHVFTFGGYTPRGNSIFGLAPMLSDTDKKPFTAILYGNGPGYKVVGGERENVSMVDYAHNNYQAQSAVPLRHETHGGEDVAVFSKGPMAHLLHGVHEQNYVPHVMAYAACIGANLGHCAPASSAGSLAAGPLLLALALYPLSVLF

This assay concerns the target Alkaline phosphatase, tissue-nonspecific isozyme (Homo sapiens) (UniProt P05186). Description: blockers of alkaline phosphatase TNAP activity – biochemical, luminescent, no phosphate acceptor, uHTS, primary screen (AID 1012).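 Also: 0% = DMSO negative control and 100% = EDTA positive control.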 The note with it: purified TNAP, CDP-star luminescence, 30 min; at 20 µM; active compounds read high.
`CCOC(=O)c1cc2c(=O)[nH]c(C(Cl)(Cl)Cl)nc2o1`: the inhibition is -11%.

Consider `CCN(CCn1cccn1)Cc1nc(-c2ccc(C(=O)OC)cc2)no1`, for which the inhibition was 2.4%.

As for `c1ccc2c(NC3C4CC5CC(C4)CC3C5)nc(N3CCOCC3)nc2c1` (stereo unspecified), the inhibition is -15.9%.

With `COc1ccc(-c2noc(CN(C)S(=O)(=O)c3ccc(C)cc3)n2)cc1`, the inhibition is -8.5%.

Turning to `COc1ccc(N2C(=O)CC(Nc3ccc(F)cc3)C2=O)c([N+](=O)[O-])c1` (stereo unspecified), the inhibition was -5.2%.

On to `CCC(=O)Nc1cc(C(F)(F)F)ccc1N1CCCC1`, for which the inhibition was -1.6%.

Regarding `Cn1cccc1/C=C1\SC(=O)N(CC(=O)Nc2ccc(F)cc2)C1=O`, the inhibition was -0.3%.

In the case of `CN(c1ccccc1)S(=O)(=O)c1ccc(Cl)c(C(=O)OCC(N)=O)c1`, the inhibition is -4.4%.

As to `CC(=O)NCC(=O)N1CCCC(C(=O)c2ccc3c4c(cccc24)CC3)C1` (stereo unspecified), the inhibition was -8.9%.

Consider `Cc1ccc(C(=O)OC2CCCN(C)C2)cc1` (stereo unspecified), for which the inhibition is -10.2%.

As for `CCCc1[nH]nc2c1C(c1ccc(Br)s1)C(C#N)=C(N)O2` (stereo unspecified), the inhibition was 1.9%.

`COc1ccc(-c2nc(CN3CCN(c4ncccn4)CC3)c(C)o2)cc1C`: the inhibition was -13.8%.

In the case of `O=C(CSc1nc(O)c(Cc2ccccc2)c(=O)[nH]1)Nc1nc2c(s1)CCCC2`, the inhibition was -7.1%.

With `CC(C)CCC(C)NC(=O)c1ccc2nccnc2c1` (stereo unspecified), the inhibition is -12.5%.

For the molecule `COc1ccc(C(=O)Nc2cccc(S(C)(=O)=O)c2)cc1`, the inhibition is -11%.

On to `CN(C(=O)CSc1nncc2ccccc12)C1CCCCC1`, for which the inhibition was -7.3%.

On to `CCS(=O)(=O)n1nc(-c2ccc(OC)cc2)nc1SC`, for which the inhibition was 66% (active).

In the case of `O=C(Nc1ccccc1C(=O)N1CCOCC1)c1ccc(CSc2ccccc2)cc1`, the inhibition was -8.4%.

Regarding `CC(Oc1ccccc1)C(=O)Nc1oc(-c2ccco2)c(-c2ccco2)c1C#N` (stereo unspecified), the inhibition is -18.5%.

As for `CCCOc1ccccc1-c1nc(SCCC(=O)O)n[nH]1`, the inhibition is 8.1%.

Regarding `CCn1c(CNS(=O)(=O)c2ccc(Cl)cc2)n[nH]c1=S`, the inhibition is 24.7%.

On to `O=Cc1ccc(Oc2cccc(C(F)(F)F)c2)nc1`, for which the inhibition is -8.3%.

In the case of `CCOc1ccc(C(c2c(C)[nH][nH]c2=O)c2c(C)[nH][nH]c2=O)cc1OCC`, the inhibition was 58.2% (active).

In the case of `NS(=O)(=O)c1ccc(CNC(=O)c2ccc(Cl)cc2[N+](=O)[O-])cc1`, the inhibition was -22.8%.

For the molecule `CCC(C(=O)Nc1ccc2c(c1)OCCO2)c1ccccc1` (stereo unspecified), the inhibition was -22.2%.

`COc1ccc(/C=C2\SC(=N)N(c3ccc(F)cc3)C2=O)cc1`: the inhibition was -8%.

Take `CCOc1cc(/C=C(/C#N)c2ccc(Cl)cc2)cc(Cl)c1OCC(=O)O`: the inhibition was -8.1%.

Regarding `CC12CCC(C(=O)N(NC(=O)c3ccccc3O)C1=O)C2(C)C` (stereo unspecified), the inhibition was 3.9%.

Regarding `CC(C)C1N=C2c3ccccc3N=C(SCC(=O)c3ccc(O)c(O)c3)N2C1=O` (stereo unspecified), the inhibition is 93.7% (active).

`COc1ccc(C)cc1NC(=O)NCc1ccccn1`: the inhibition was -12.1%.

On to `Cc1cc(NC(=O)CN2C(=O)NC(C)(CCc3ccccc3)C2=O)no1` (stereo unspecified), for which the inhibition is -3%.

Turning to `CC(C)c1ccc(Nc2nnc(SCC(=O)c3nnc(-c4ccccc4)o3)s2)cc1`, the inhibition was -1.3%.

`CN(C)C=NC(=O)c1cccn1-c1ncc(C(F)(F)F)cc1Cl`: the inhibition was -14%.

Take `O=C1COc2ccc(C(=O)COC(=O)C3CC(O)CN3S(=O)(=O)c3ccc(Cl)cc3)cc2N1` (stereo unspecified): the inhibition is -11.9%.

As to `O=C1CSC(c2ccccc2)N1c1nc(-c2ccc(Cl)cc2Cl)cs1` (stereo unspecified), the inhibition is -10%.

With `Clc1ccc(-c2cc(C3CCNCC3)[nH]n2)c(Cl)c1`, the inhibition is 80.1% (active).

With `C#CCOCCOCCOCCNc1nc(N2CCN(C(=O)[C@H](CCC(=O)O)n3cc(C(N)CO)nn3)CC2)nc(N2CCN(C(=O)[C@H](Cc3ccc(O)cc3)n3cc(C(N)[C@H](C)CC)nn3)CC2)n1` (stereo partly specified), the inhibition is -7.8%.

As for `COc1cccc(NC(=S)NC(=O)c2c(Cl)c(C)nn2C)c1`, the inhibition was 12.5%.

Consider `Cc1cc(C)n2nc(SCC(=O)NC(=O)NCc3ccco3)nc2n1`, for which the inhibition is -9.4%.

For `CCc1nnc(NC(=O)c2nc3nccc(C)n3n2)s1`, the inhibition is -1.7%.

Turning to `O=C(C(=O)N1CCc2ccccc2C1)c1c[nH]c2ccccc12`, the inhibition was 61% (active).

`CCOCCCN(C(=O)Cn1nnc(-c2ccc(OC)c(OC)c2)n1)C(CC)C(=O)NC1CCCC1` (stereo unspecified): the inhibition was -11.1%.

Regarding `CCOc1ccc(/C=N/NC(=O)C(C)Sc2ccccn2)cc1OCC` (stereo unspecified), the inhibition is -5.3%.

As for `CC(C)C(=O)Nc1ccc2c3c(cccc13)CC2`, the inhibition is -18%.

On to `COc1ccc(S(=O)(=O)NCC2CCCN(C(=O)c3occc3C)C2)cc1` (stereo unspecified), for which the inhibition is -4.9%.

With `COCc1[nH]nc2c1C(C1C=CCCC1)C(C#N)=C(N)O2` (stereo unspecified), the inhibition was 14.2%.

For the molecule `CC(NC(=O)C(=O)N/N=C/c1ccc(Cl)cc1)c1ccccc1` (stereo unspecified), the inhibition was 3.3%.

As for `O=C(C(=O)N1CCc2ccccc2C1)N1CCc2ccccc2C1`, the inhibition was -5.7%.

Take `CCS(=O)(=O)n1nc(-c2ccccc2)nc1SCc1ccccc1`: the inhibition was 61.1% (active).

Take `CC(C)OC(=O)Cn1nc(C(F)(F)F)c2c1CCCC2`: the inhibition is 0.5%.

As for `O=C(COC(=O)c1cnccn1)Nc1cccc2ccccc12`, the inhibition is -10%.

Regarding `COC1=CCC2([N+](=O)[O-])CN(CC(=O)O)CC1([N+](=O)[O-])C2` (stereo unspecified), the inhibition is -11.9%.

Turning to `CC(=O)c1cnc(-c2ccccc2)s1`, the inhibition was -4%.

With `Cc1cc(C(=O)COc2ccccc2[N+](=O)[O-])c(C)n1-c1cccc(S(=O)(=O)N2CCOCC2)c1`, the inhibition was -9.7%.

For the molecule `COc1ccc(-c2[nH]ncc2CN(Cc2nccn2C)C(C)C)cc1F`, the inhibition is -9.7%.

Turning to `Cc1cc(OCC(=O)NC2CCN(C)CC2)ccc1[N+](=O)[O-]`, the inhibition was -25.3%.

For `Cc1ccc(NC(=O)COC(=O)CCc2nc3ccccc3n2-c2ccccc2)c(C)c1`, the inhibition was -12.9%.

As to `CN(CCc1cn[nH]c1)C(=O)CC1C(=O)NCCN1Cc1cccc(Oc2ccccc2)c1` (stereo unspecified), the inhibition is -9.2%.

On to `CCOc1cc(N2CCOCC2)c(OCC)cc1NC(=O)c1ccc(C)s1`, for which the inhibition is -8.9%.

On to `Cc1cc(C)c(C#N)c(SCC(=O)NN2CC(=O)N(c3ccccc3F)CC2=O)n1`, for which the inhibition is -6.4%.

Regarding `COc1ccc(/C=N/NC(=O)c2ccncc2)cc1CN1CCCc2ccccc21`, the inhibition was -28.5%.

For `Nc1ncnc(Nc2cccc(Cl)c2Cl)n1`, the inhibition was -2.3%.

`N#C/C=C(/c1ccc(F)cc1)N1CCOCC1`: the inhibition is -8.3%.

Consider `Cc1cc2c(cc1C)[n+](C)cn2CC(O)COCC1CC=CCC1` (stereo unspecified), for which the inhibition was -9.6%.

As for `Cn1cnnc1Sc1ccc(S(C)(=O)=O)cc1[N+](=O)[O-]`, the inhibition was -1.9%.

Regarding `Cc1[nH][nH]c(=O)c1C(c1ccc(-c2ccc(Cl)cc2)o1)c1c(C)[nH][nH]c1=O`, the inhibition was -57.7%.

Regarding `O=C(NCc1ccc(F)cc1)C(c1ccccc1)N(C(=O)c1csnn1)C1CC1` (stereo unspecified), the inhibition is -11.9%.

On to `O=C(O)CCn1c(SCc2cc(=O)n3ccccc3n2)nc2ccsc2c1=O`, for which the inhibition is -2.2%.

For the molecule `CCN(c1ccccc1)S(=O)(=O)c1ccc(N)cc1`, the inhibition is -17.8%.

On to `COc1cc2[nH]c(=O)n(Cc3ccc(C(=O)NC4CCN(Cc5ccccc5)CC4)cc3)c(=O)c2cc1OC`, for which the inhibition is 1.5%.

Regarding `CNc1ccc(SC#N)cc1`, the inhibition was -10.5%.

In the case of `Cc1cc(=O)oc(C)c1C(=O)NCCN(C)Cc1ccccc1`, the inhibition was -6.1%.

As to `CCCCOc1ccc(N(CC(=O)NC(C)C)C(=O)CCC(=O)Nc2ccccn2)cc1`, the inhibition is -3.6%.

In the case of `O=C(COC(=O)CSc1nnc(-c2ccc(Cl)cc2)o1)Nc1cc(Cl)cc(Cl)c1`, the inhibition was -10.5%.

On to `COC(=O)[C@H]1Cc2cnoc2C[C@]1(C)C(=O)O`, for which the inhibition was -8%.

With `CC(=O)c1ccc(NC(=O)CSC(=S)N2CCCC2)cc1`, the inhibition is -5.7%.

Turning to `O=C(NCc1ccccc1)C1CCCN(S(=O)(=O)c2cccs2)C1` (stereo unspecified), the inhibition was -5.5%.

As for `CCOc1ccc2nc(C(=O)N3CCCC(C)C3)sc2c1` (stereo unspecified), the inhibition is 1.7%.

Turning to `O=C(CN1CCSCC1)N/N=C/c1ccc(Cl)cc1`, the inhibition was -4.4%.

Regarding `CC1=NN(c2ccccc2)C(=O)C1C(=O)c1ccc([N+](=O)[O-])cc1` (stereo unspecified), the inhibition is -4.4%.

For `COc1ccc(NC(=O)c2cc3nc(-c4ccccc4)cc(C)n3n2)cc1OC`, the inhibition was -14.7%.

Consider `CC(C)CNC(=S)Nc1ccc(F)cc1`, for which the inhibition is -5.6%.

Take `COc1ccc(-n2c(SC)nc(O)cc2=O)cc1`: the inhibition was -11.9%.

For `Cc1ccc(C(=O)NC(=S)Nc2ccc3[nH]c(=O)[nH]c3c2)cc1C`, the inhibition is -9.4%.

As for `Cc1n[nH]c(C)c1S(=O)(=O)N1CCCC(C(=O)NCC2COc3ccccc3O2)C1` (stereo unspecified), the inhibition was 51.6% (active).

In the case of `CC1=CC2=NC(=O)CC(C)(C(=O)N(CC(=O)NC(C)(C)C)Cc3ccccc3)N2C=C1` (stereo unspecified), the inhibition is -13%.

Turning to `CC(C)(C)C1CCC(OC(=O)CCC(=O)Nc2ccccc2)CC1` (stereo unspecified), the inhibition was -5.1%.

Turning to `Clc1ccc(-c2ncc3ccccn23)c(Cl)c1`, the inhibition was -7.2%.

Take `COc1cccc(NC(=O)CS(=O)(=O)c2cn(CC(=O)N3CCOCC3)c3ccccc23)c1`: the inhibition is -14.3%.

Turning to `COc1ccc(-c2[nH]ncc2CN(C)Cc2cc(C)[nH]n2)c(F)c1`, the inhibition is 46.2%.

For `COCCCN(C(=S)Nc1c(C)cc(C)cc1C)C(C)c1ccncc1` (stereo unspecified), the inhibition is -17.6%.

For `COc1ccc(N2C(=O)CNC2=S)cc1`, the inhibition was -13.2%.

Regarding `CCn1c(SCC(=O)Nc2nccs2)nnc1-c1ccco1`, the inhibition was 37.9%.

Take `Cc1ccccc1C(=O)Nc1ccc(N2CCCCCC2)cc1`: the inhibition was -10.8%.

Take `COc1cc(N/C=C2\CC(=O)NC(C)=C2C#N)cc(OC)c1OC`: the inhibition was -1.1%.

`O=C(Cn1c(N2CCN(C/C=C/c3ccccc3)CC2)nc2ccccc21)c1ccccc1`: the inhibition is 5.4%.

One may read the inhibition as the drop in the measured response relative to a control, in per cent.
